{"source": "PubChem BioAssay (NCATS)", "note": "Records with an inconclusive call do not appear. A call without a number means that no potency is given here. Activity calls are given as the source filed them. Calls come from the whole dose curve; as a rule, active = well fitted cell-killing curve with a large enough effect; inconclusive = small, poorly fitted or top-dose-only effect, or effect the other way; inactive = no such curve, though single readings can be large or run the other way. Potency is the fitted concentration of half-maximal effect.", "data": [{"test": "Quantitative High-Throughput drug screen in 47 multiple myeloma cell lines against the NCATS MIPE library collection: KMS11_JCRBsus cell viability assay (AID 1919873); note: nearly all actives have a fitted effect of over 50% in size", "settings": "KMS11 myeloma viability, CellTiter-Glo ATP luminescence, 48 h; series mostly up to 45.8 µM", "text": "PI: Beverly A. Mock Ph.D.\nLaboratory of Cancer Biology and Genetics,\nCenter for Cancer Research, National Cancer Institute,\nNational Institute of Health, Bethesda, Maryland\nDrug resistance and disease progression are common in multiple myeloma (MM) patients, underscoring the need for new therapeutic combinations. […] We hypothesized that effective combinations would reduce MYC expression and enhance p16 activity. […] These preclinical data identify potentially useful drug combinations for evaluation in drug-resistant MM and reveal potential mechanisms of combined drug sensitivity.\nDescribed herein is the primary MIPE qHTS used to cherrypick compounds. Validated compounds were then further tested for potential synergistic activiy.\n[1] Peat TJ, Gaikwad SM, Dubois W, Gyabaah-Kessie N, Zhang S, Gorjifard S, Phyo Z, Andres M, Hughitt VK, Simpson RM, Miller MA, Girvin AT, Taylor A, Williams D, D'Antonio N, Zhang Y, Rajagopalan A, Flietner E, Wilson K, Zhang X, Shinn P, Klumpp-Thomas C, McKnight C, Itkin Z, Chen L, Kazandijian D, Zhang J, Michalowski AM, Simmons JK, Keats J, Thomas CJ, Mock BA. Drug combinations identified by high-throughput screening promote cell cycle transition and upregulate Smad pathways in myeloma. Cancer Lett. 2023 Aug 1;568:216284. doi: 10.1016/j.canlet.2023.216284. Epub 2023 Jun 24. PMID: 37356470; PMCID: PMC10408729.\nSEQUENCE No. (e.g., 1, 2, 3, etc.); […] (e.g., Cells, Incubation, Reagent, etc.); VALUE and DESCRIPTION.\n1; Cells; 5 uL; white, solid bottom 1536-well Greiner assay plate.\n2; Compounds; 23 nL; Kalypsis pin tool (Wako USA) equipped with a 1536-well pin head to transfer to the assay plates.\n3; Incubation; 48 hours; 37C incubation.\n4; Reagent;5uL; CellTiter Glo (Promega).\n5; Detector; 425V; Luminescence; Viewlux PerkinElmer.\nNOTES (numbers refer to Sequence numbers above)\n1. The cell-based screening methods employed in this study were like those previously published. Briefly, the corresponding myeloma cell lines were screened in 1,536-well plates with 500 cells, 5-uL per well for inhibition of cell viability (assessed by measuring ATP levels with CellTiterGlo).\n2. NCATS MIPE 4.0 library of approved and investigational drugs were added using the Kalypsis pin tool. Wells treated with DMSO only for 100% viability and media only for 0% viability were used as controls.\n3. The assay plates were covered and incubated for 48 hours in a 37C, 5% CO2 incubator with controlled humidity.\n4. After 48 hours, CellTilter-GloTM luminescent substrate mix (Promega) reagent was added to the assay plate and plates we incubated for 5 min at room temperature.\n5. Signal was measured as median relative luminescence units on a ViewLux (PerkinElmer) multiplate reader.\n[1] Heske CM, Davis MI, Baumgart JT, Wilson K, Gormally MV, Chen L, Zhang X, Ceribelli M, Duveau DY, Guha R, Ferrer M, Arnaldez FI, Ji J, Tran HL, Zhang Y, Mendoza A, Helman LJ, Thomas CJ. Matrix Screen Identifies Synergistic Combination of PARP Inhibitors and Nicotinamide Phosphoribosyltransferase (NAMPT) Inhibitors in Ewing Sarcoma. Clin Cancer Res. 2017 Dec 1;23(23):7301-7311. doi: 10.1158/1078-0432.CCR-17-1121. Epub 2017 Sep 12. PMID: 28899971; PMCID: PMC6636827.", "values": [{"smiles": "COC[C@@H](NC(C)=O)C(=O)NCc1ccccc1", "Potency": "inactive"}, {"smiles": "CN(C)CCc1ccc(O)cc1", "Potency": "inactive"}, {"smiles": "CNC(=O)c1ccc(N2C(=S)N(c3ccc(C#N)c(C(F)(F)F)c3)C(=O)C23CCC3)cc1F", "Potency": "inactive"}, {"smiles": "C=C(C)[C@H]1Cc2c(ccc3c2O[C@@H]2COc4cc(OC)c(OC)cc4[C@@H]2C3=O)O1", "Potency": "0.332 µM (active)"}, {"smiles": "C[C@@H]1O[C@@H](O[C@H]2C[C@@H](O)[C@]3(CO)[C@H]4[C@H](O)C[C@]5(C)[C@@H](C6=CC(=O)OC6)CC[C@]5(O)[C@@H]4CC[C@]3(O)C2)[C@H](O)[C@H](O)[C@H]1O", "Potency": "0.0935 µM (active)"}, {"smiles": "Cn1c(CCCC(=O)O)nc2cc(N(CCCl)CCCl)ccc21", "Potency": "inactive"}, {"smiles": "CC(O)(CS(=O)(=O)c1ccc(F)cc1)C(=O)Nc1ccc(C#N)c(C(F)(F)F)c1", "note": "(configuration not stated)", "Potency": "inactive"}, {"smiles": "COc1ccc(C(=O)c2c(C)n(CCN3CCOCC3)c3ccccc23)cc1", "Potency": "inactive"}, {"smiles": "O=C1CC[C@@]2(O)[C@H]3Cc4ccc(O)c5c4[C@@]2(CCN3CC2CC2)[C@H]1O5", "Potency": "inactive"}, {"smiles": "Cc1sc2c(c1C)C(c1ccc(Cl)cc1)=N[C@@H](CC(=O)OC(C)(C)C)c1nnc(C)n1-2", "Potency": "0.059 µM (active)"}, {"smiles": "CNCC(O)c1ccc(O)cc1", "note": "(configuration not stated)", "Potency": "inactive"}, {"smiles": "CN1CCN(C(=O)O[C@H]2c3nccnc3C(=O)N2c2ccc(Cl)cn2)CC1", "Potency": "inactive"}, {"smiles": "C[C@@H]1[C@@H](CC(C[C@H]2O[C@@H]3O[C@]4(C)CC[C@@H]5[C@H](C)CC[C@@H]([C@H]2C)[C@@]35OO4)C[S+](=O)([O-])c2ccc(COC(=O)N(C)C)cc2)O[C@@H]2O[C@]3(C)CC[C@H]4[C@H](C)CC[C@@H]1[C@@]24OO3", "note": "(some centres not stated)", "Potency": "0.148 µM (active)"}, {"smiles": "CC(C)CC(N(C)C)C1(c2ccc(Cl)cc2)CCC1", "note": "(configuration not stated)", "Potency": "18.7 µM (active)"}, {"smiles": "N[C@@H](Cc1ccc(N(CCCl)CCCl)cc1)C(=O)O", "Potency": "23.5 µM (active)"}, {"smiles": "COc1ccc(C(CN(C)C)C2(O)CCCCC2)cc1", "note": "(configuration not stated)", "Potency": "inactive"}, {"smiles": "COC[C@H]1OC(=O)c2coc3c2[C@@]1(C)C1=C(C3=O)C2CCC(=O)[C@@]2(C)C[C@H]1OC(C)=O", "note": "(some centres not stated)", "Potency": "13.2 µM (active)"}, {"smiles": "Cc1cccc(C)c1NC(=O)CN1CCCC1=O", "Potency": "inactive"}, {"smiles": "NCC1(CC(=O)O)CCCCC1", "Potency": "inactive"}, {"smiles": "Fc1ccc(C(OCCN2CCN(CCCc3ccccc3)CC2)c2ccc(F)cc2)cc1", "Potency": "11.8 µM (active)"}, {"smiles": "CN(C)[C@@H]1C(=O)C(C(N)=O)=C(O)[C@@]2(O)C(=O)C3=C(O)c4c(O)cccc4[C@@](C)(O)[C@H]3C[C@@H]12", "Potency": "inactive"}, {"smiles": "CN(C)CCN(C)CCc1ccc(Cl)c(Cl)c1", "Potency": "inactive"}]}]}
